Data on twelve molecules can be found in PubChem BioAssay.

Active and inactive are the calls of the source.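 Rule for the calls: active = mean inhibition above 46.5%, the solvent-only control mean plus 3 SD; inactive = the rest.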

The target of this experiment is Nuclear receptor coactivator 2 (Homo sapiens) (UniProt Q15596). The experiment is described as follows: inhibition of GAL4-SRC2 driven luciferase expression – cell-based, luminescence, HEK293, triplicate, confirmation (AID 652008).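 Note: 0% = DMSO-treated cells and 100% = Gossypol at 36 µM.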 To be noted: HEK293 GAL4-SRC2 luciferase reporter, at 8.9 µM, stronger effect = higher value.
Sequence of Nuclear receptor coactivator 2 (Homo sapiens) (Q15596 whole entry, looked up, the tested form may be a part): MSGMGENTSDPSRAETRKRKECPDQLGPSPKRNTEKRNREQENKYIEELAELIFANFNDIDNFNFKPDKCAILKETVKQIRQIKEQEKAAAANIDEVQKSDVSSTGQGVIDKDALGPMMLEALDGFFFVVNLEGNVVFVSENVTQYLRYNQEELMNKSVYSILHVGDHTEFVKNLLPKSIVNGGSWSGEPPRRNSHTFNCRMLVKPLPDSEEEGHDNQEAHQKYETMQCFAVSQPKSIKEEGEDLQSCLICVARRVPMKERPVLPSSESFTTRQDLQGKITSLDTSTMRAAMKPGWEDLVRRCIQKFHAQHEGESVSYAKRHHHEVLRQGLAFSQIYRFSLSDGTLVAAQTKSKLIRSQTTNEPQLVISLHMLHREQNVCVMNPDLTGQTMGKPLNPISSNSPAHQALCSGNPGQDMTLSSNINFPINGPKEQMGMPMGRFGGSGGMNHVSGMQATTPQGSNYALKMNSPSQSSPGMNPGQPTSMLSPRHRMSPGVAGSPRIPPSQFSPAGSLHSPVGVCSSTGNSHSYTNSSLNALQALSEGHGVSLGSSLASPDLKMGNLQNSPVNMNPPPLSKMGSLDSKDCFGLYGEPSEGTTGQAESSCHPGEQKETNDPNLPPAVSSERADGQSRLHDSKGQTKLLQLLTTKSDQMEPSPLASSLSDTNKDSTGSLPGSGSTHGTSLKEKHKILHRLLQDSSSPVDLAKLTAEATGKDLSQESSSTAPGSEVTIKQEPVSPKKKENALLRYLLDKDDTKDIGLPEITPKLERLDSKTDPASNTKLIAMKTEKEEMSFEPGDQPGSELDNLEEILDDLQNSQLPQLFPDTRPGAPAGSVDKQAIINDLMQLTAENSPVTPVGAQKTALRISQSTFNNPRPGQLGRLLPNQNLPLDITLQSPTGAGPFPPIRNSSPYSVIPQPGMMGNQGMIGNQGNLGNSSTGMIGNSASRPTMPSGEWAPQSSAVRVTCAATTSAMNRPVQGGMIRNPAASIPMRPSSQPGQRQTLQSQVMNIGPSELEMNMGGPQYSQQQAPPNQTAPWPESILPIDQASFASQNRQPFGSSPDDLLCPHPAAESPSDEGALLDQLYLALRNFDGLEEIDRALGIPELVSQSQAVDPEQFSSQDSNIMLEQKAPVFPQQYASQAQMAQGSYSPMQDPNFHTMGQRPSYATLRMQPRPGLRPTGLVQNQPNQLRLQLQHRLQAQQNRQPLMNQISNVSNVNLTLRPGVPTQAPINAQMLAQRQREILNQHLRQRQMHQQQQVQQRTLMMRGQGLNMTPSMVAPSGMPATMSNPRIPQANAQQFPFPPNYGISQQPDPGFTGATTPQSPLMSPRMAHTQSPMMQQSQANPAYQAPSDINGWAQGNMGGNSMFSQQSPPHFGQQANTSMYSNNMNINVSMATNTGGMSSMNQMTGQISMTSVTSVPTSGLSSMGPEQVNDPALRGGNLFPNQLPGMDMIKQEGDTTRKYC
For orientation: inhibition means the change of the read-out against control, counted positive when it falls. As to `CCOC(=O)C1(CCc2ccccc2)CCN(Cc2cccc3cnccc23)CC1`, the inhibition was 9.69% (inactive).

On to `Cc1ccccc1CN1Cc2cnnn2-c2ccccc2C1C#N` (configuration not stated), for which the inhibition is 48.8% (active).

Regarding `C[C@@H]1C[C@@H]([C@H](O)CC2CC(=O)NC(=O)C2)C(=O)[C@@H](C)C1`, the inhibition was 59.3% (active).

In the case of `CC(=O)OC1CC(OC2C(O)CC(OC3C(O)CC(OC4CCC5(C)C(CCC6C5CCC5(C)C(C7=CC(=O)OC7)CCC65O)C4)OC3C)OC2C)OC(C)C1OC1OC(CO)C(O)C(O)C1O` (configuration not stated), the inhibition is 54.4% (active).

As to `COC1=C(C)C(=O)C2=C(C1=O)C(CO)N1C(C#N)C3CC4C(C1C2N1CCOC41)N3C` (configuration not stated), the inhibition was 57% (active).

With `C[C@@H]1O[C@@H](O[C@@H]2C=C3CC[C@@H]4C(CC[C@]5(C)[C@@H](c6ccc(=O)oc6)CC[C@]45O)[C@@]3(C)CC2)[C@H](O)[C@H](O)[C@H]1O` (some centres not stated), the inhibition is 69.7% (active).

As for `COC1C(O)C(C)OC(OC2CCC3(C)C(CCC4C3C(O)CC3(C)C(C5=CC(=O)OC5)CCC43O)C2)C1O` (configuration not stated), the inhibition is 22.7% (inactive).

Take `O=Cc1cn(Cc2ccc(F)cc2Cl)c2ccccc12`: the inhibition was 26.5% (inactive).

For `COc1ccc(S(=O)(=O)N2Cc3cnnn3-c3ccccc3C2C#N)cc1` (configuration not stated), the inhibition was -21% (inactive).

As to `CCOP(=O)(OCC)c1cccc(OP(=O)(c2cccc([N+](=O)[O-])c2)c2cccc([N+](=O)[O-])c2)c1`, the inhibition is -32.1% (inactive).

For the molecule `O=C1NC(=O)N(Cc2ccco2)C(=O)/C1=C/C=C/c1ccco1`, the inhibition is -57.3% (inactive).

As for `NC(=O)c1c(Br)n(C2OC(CO)C(O)C2O)c2ncnc(N)c12` (configuration not stated), the inhibition was 35.3% (inactive).
